# Measured values: PubChem BioAssay (Tox21)
# Values joined by “and” are separate entries in the source; they are usually repeats but may differ in a detail not shown here. Equal values may be shown once. Results filed as inconclusive are left out. Active and inactive are the calls of the source. Calls come from the whole dose curve; as a rule, active = well fitted cell-killing curve with a large enough effect in the repeat runs; inconclusive = weak or mixed curves, or effect the other way; inactive = flat fitted curve, though single readings scatter.
# Test: qHTS assay to identify small molecule antagonists of the retinoid acid receptor (RAR) signaling pathway - cell viability counter screen (AID 1159551); note: nearly all actives have a fitted effect of over 35% in size
# Details: C3RL4 cells viability, ATP luminescence (CellTiter-Glo), 6 h; series mostly up to 92.4 µM; activity change, negative = cytotoxicity: at the top concentration
# Excerpt: U.S. Tox21 Program National Center for Advancing Translational Sciences [NCATS] NIH Chemical Genomics Center [NCGC] U.S. Environmental Protection Agency [EPA] National Institutes of Environmental Health Sciences [NIEHS] National Toxicology Program [NTP] U.S. Food and Drug Administration [FDA] Tox21 Assay Overview: All-trans Retinoic acid (atRA) is the potent natural metabolite of retinol and plays an important role in normal embryonic development and maintenance of cellular phenotype in adult animals. atRA is the activating ligand for the retinoic acid receptors (RARs) which form heterodimers with retinoid X receptors (RXRs) on the retinoic acid response element (RARE). Through activation of the RAR/RXRs nuclear receptors, atRA regulates the transcription of a large number of protein-coding genes and regulatory RNAs. Intracellular levels of atRA are controlled by the retinol signaling pathway (RSP) that regulates the biosynthesis and catabolism of atRA to maintain physiological levels. Chemicals that interfere with the RSP can cause abnormal intracellular levels of atRA and therefore are potential developmental toxicants. To assess compounds for the potential adverse effect on embryonic development through interfering with retinol signaling, a cell-based RARE luciferase reporter gene assay was used. C3RL4 cell line (OARSA/CFSAN/FDA, Laurel, MD) was used to screen Tox21 10K compound library for identifying inhibitors of the RSP. Also cytotoxicity was assessed by determining the viability of cells based on the quantitation of ATP.
# Tox21 Assay Protocol Summary: C3RL4 cells were seeded at 1,000/well in 4 uL of assay medium into white solid 1,536-well tissue culture plates (Greiner Bio-One North America Inc. Monroe, NC) using a Multidrop Combi (Thermo Scientific, Waltham, MA) dispenser. After incubation at 37 C and 5% CO2 for an overnight, 23 nL of compounds dissolved in DMSO, positive control or DMSO only were transferred by a Pintool station (Kalypsys, San Diego, CA). One ul of 1 uM (final concentration) of Retinol was added right after the compound addition by using a Flying Reagent Dispenser (FRD) (Aurora Discovery, San Diego, CA). After 6 hr incubation at 37 C and 5% CO2, 5 uL of CellTiter-Glo reagent (Promega Corporation, Madison, WI) was added to each assay plate using an FRD. Luminescence was quantified on a ViewLux plate reader (PerkinElmer, Waltham, MA) after 30 min incubation at room temperature.
# % is set by controls: 0 for no effect and ±100 for the full control effect; potency is the fitted concentration of half-maximal effect.
Structure (SMILES),"activity change, negative = cytotoxicity",Potency
Clc1ccc2ccccc2c1,-0.644% (inactive),–
CN[C@@H](C)[C@H](O)c1ccccc1,2.34% [at 42.5 µM] (inactive),–
CCCCCCCCCCCCCCCl,2.86% (inactive),–
C[Si](Cn1cncn1)(c1ccc(F)cc1)c1ccc(F)cc1,–,inactive
OCCCl,3.9% (inactive),–
O=C(O)c1cc(I)cc(I)c1I,5.44% (inactive),–
O=C(O)C(O)C(O)C(=O)O (stereo not given),-1.39% (inactive),–
CC(C)(C)NCC(O)c1ccccc1Cl (stereo not given),-1.44% [at 42.5 µM] (inactive),–
CN(C)N,0.0631% (inactive),–
CC(=O)NNc1ccccc1,0.628% (inactive),–
Cc1ccc2c(C)cccc2c1,2.89% (inactive),–
O=C(O)C(F)(F)C(F)(F)C(F)(F)C(F)(F)C(F)(F)F,0.333% (inactive),–
O=C(Cc1ccccc1)OCCc1ccccc1,-1.37% (inactive),–
O=C(Cc1ccccc1)c1ccccc1,0.0788% (inactive),–
CCCBr,-1.34% (inactive),–
Clc1ccccc1,-0.376% (inactive),–
O=C(O)COc1cc(Cl)c(Cl)cc1Cl,–,inactive
Cc1nc(N(C)C)nc(OC(=O)N(C)C)c1C,0.575% (inactive),–
C=CC(=O)OCC,2.75% (inactive),–
C=CCN1C[C@H](C)N([C@H](c2ccc(C(=O)N(CC)CC)cc2)c2cccc(OC)c2)C[C@H]1C,1.58% [at 42.5 µM] (inactive),–

Structure (SMILES),"activity change, negative = cytotoxicity",Potency
CCC(C)Cl (stereo not given),3.1% (inactive),–
O=CC=O,4.84% (inactive),–
CC(C)(C#N)C(C)(C)C#N,0.0473% (inactive),–
CCC(C)(C)c1ccc(O)c(C(C)(C)CC)c1,–,53.9 µM (active) and 30.6 µM (active)
CCCSP(=S)(OCC)Oc1ccc(SC)cc1 (stereo not given),1.36% (inactive),–
OCC1CO1 (stereo not given),–,inactive
C[N+]1(CCC(C(N)=O)(c2ccccc2)c2ccccc2)CCCCC1,2.3% [at 42.5 µM] (inactive),–
CCCC[N+]1(C)[C@@H]2CC(OC(=O)[C@H](CO)c3ccccc3)C[C@H]1[C@@H]1O[C@@H]12 (stereo not given in full),2.48% [at 42.5 µM] (inactive),–
Nc1cc(Cl)cc(C(=O)O)c1Cl,–,inactive
CC(Oc1cccc(Cl)c1)C(=O)O (stereo not given),-0.676% (inactive),–
O=[N+]([O-])O[C@H]1CO[C@H]2[C@@H]1OC[C@H]2O[N+](=O)[O-],-0.413% [at 42.5 µM] (inactive),–
Cc1ccc(N)c(C)c1,–,inactive
O=C(N/N=C/c1ccc([N+](=O)[O-])o1)c1cc([N+](=O)[O-])cc([N+](=O)[O-])c1O,-1.11% [at 42.5 µM] (inactive),–
O=C1CC[C@@]2(O)[C@H]3Cc4ccc(O)c5c4[C@@]2(CCN3CC2CC2)[C@H]1O5,3.9% [at 42.5 µM] (inactive),–
OCCSSCCO,0.0443% (inactive),–
OC[P+](CO)(CO)CO,–,inactive
C[CH2][Hg][S]c1ccccc1C(=O)O,–,13.7 µM (active) and 18.8 µM (active)
C=CCSSCC=C,-0.726% (inactive),–
CCOP(=O)(O)C(N)=O,0.467% (inactive),–
C=CCOC(=O)C(C)(C)OC(=O)c1cc(-n2c(=O)cc(C(F)(F)F)n(C)c2=O)ccc1Cl,0.565% (inactive),–
